Source: PubChem (National Center for Advancing Translational Sciences (NCATS))
The full list was thinned out, with hits kept by preference.
TDP1 cell CPT: growth inhibition of DT40 Tdp1-/-;hTDP1 cells with camptothecin (screen for TDP1 inhibitors); Potency, µM (titrated, usually from 46.2 µM), for the others: top-dose activity change, negative = growth inhibition, hits mostly inhibitors; 420,000 compounds, 12% hits; chicken DT40 Tdp1-/-;hTDP1 cells + 20 nM CPT, ATP luminescence, 48 h; further: potency means the concentration at half of the fitted maximal effect; nearly all actives have a fitted effect of over 55% in size
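Chicken DT40 Tdp1-/- cells stably complemented with human TDP1 were seeded at 400 cells/well in medium containing 20 nM camptothecin, exposed to pin-transferred compounds, and grown at 37 °C for at least 48 hr. Viability was read as ATP luminescence.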
12-LOX inh: inhibitors of human 12S-lipoxygenase ALOX12 | Potency, µM (top dose mostly 108 µM), inactives show at the highest dose activity change, negative = inhibition, most hits filed as inhibitors | purified 12hLO, xylenol orange hydroperoxide absorbance | 580,000 compounds, 1.1% hits; further: potency means the concentration at half of the fitted maximal effect
Target sequence (P18054 whole entry, looked up): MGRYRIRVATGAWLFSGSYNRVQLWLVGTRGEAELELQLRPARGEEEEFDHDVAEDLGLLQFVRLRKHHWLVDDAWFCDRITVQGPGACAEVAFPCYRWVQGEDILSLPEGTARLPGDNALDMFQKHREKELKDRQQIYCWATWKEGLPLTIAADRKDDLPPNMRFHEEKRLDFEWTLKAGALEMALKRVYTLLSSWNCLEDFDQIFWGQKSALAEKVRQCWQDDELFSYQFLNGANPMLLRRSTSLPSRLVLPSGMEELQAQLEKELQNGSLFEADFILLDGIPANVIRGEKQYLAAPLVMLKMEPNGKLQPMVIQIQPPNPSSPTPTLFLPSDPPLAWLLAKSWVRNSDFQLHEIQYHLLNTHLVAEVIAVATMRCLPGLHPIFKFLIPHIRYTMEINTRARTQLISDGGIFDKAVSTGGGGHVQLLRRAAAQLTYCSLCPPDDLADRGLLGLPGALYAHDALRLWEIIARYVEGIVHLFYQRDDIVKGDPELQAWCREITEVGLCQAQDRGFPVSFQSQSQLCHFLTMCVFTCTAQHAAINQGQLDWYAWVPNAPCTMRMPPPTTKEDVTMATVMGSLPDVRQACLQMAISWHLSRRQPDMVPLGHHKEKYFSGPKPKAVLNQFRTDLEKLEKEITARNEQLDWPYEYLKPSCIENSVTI
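Purified human 12hLO (150 nM final) in 25 mM Hepes, 0.01% Triton X-100, pH 7.0 was preincubated 15 min at room temperature with compound. Then 40 uM arachidonic acid was added, 30 min. Hydroperoxide was read by Fe-XO absorbance ratio 573/405 nm.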
HT1080-NT tox: kills 2HG-producing HT-1080-NT fibrosarcoma cells | 360,000 compounds, 1.6% hits | HT-1080-NT fibrosarcoma viability, CellTiter-Glo ATP luminescence, 48 h | Potency, µM (highest dose often 46.1 µM), inactives show at the top dose activity, negative = less viability, usual class: cytotoxic | AID 686970;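 further: NT is the 2HG producing partner of a matched IDH1 knockdown line; potency means the concentration at half of the fitted maximal effect; 0% = DMSO-treated cells and -100% = media-only wells without cells; nearly all actives have a fitted effect of over 55% in size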
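Viability of the 2HG-overproducing fibrosarcoma line after 48 hours of compound exposure at 37 degrees C was determined by luminescence with CellTiter-Glo, and concentration-effect curves were then fitted and categorized.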
HT1080 IDH1KD tx: toxicity to HT-1080 IDH1 knockdown cells (counter line); HT-1080 IDH1 knockdown viability, ATP luminescence, 48 h; Potency, µM (titrated, usually from 46.1 µM), without a hit: at the highest dose activity, negative = toxicity, hits mostly cytotoxic; 360,000 compounds, 2% hits;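 further: potency means the concentration at half of the fitted maximal effect; 0% = DMSO wells and -100% = cell-free medium wells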
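HT-1080-IDH1KD cells (IDH1 knocked down), 750/well in RPMI with 5% FBS, treated with compound 48 h at 37 degrees C. Viability by CellTiter-Glo luminescence, normalised to DMSO and no-cell wells; concentration-response curves classed.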
DT40 TDP1 no CPT: qHTS for Inhibitors of human tyrosyl-DNA phosphodiesterase 1 (TDP1): qHTS in cells in absence of CPT; Potency, µM (series often up to 46.2 µM), inactives show at the top dose activity change, negative = growth inhibition, hits mostly inhibitors; AID 686978, 2013; DT40 Tdp1-/- hTDP1 cells, no CPT, ATP luminescence, 48 h; 420,000 compounds, 15% hits; further: potency means the concentration at half of the fitted maximal effect; nearly all actives have a fitted effect of over 55% in size
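Chicken DT40 Tdp1-/- cells complemented with human TDP1, screened without camptothecin (DMSO vehicle only), 400 cells/well. Compounds pin-transferred, cells incubated at 37 °C for at least 48 hr. Growth read as ATP-dependent luminescence (CellTiter-Glo, 30 min at RT).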
IL1B secr inh: inflammasome signaling inhibition, IL-1 beta readout | activity change, % at 57.5 µM | THP-1 LPS/ATP IL-1B secretion, AlphaLISA, 16 h; hits give low values | 360,000 compounds, 4.7% hits; in the data active means activity change below about -50%; inconclusive means mostly about -30% to -49%
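THP-1 cells pretreated 1 hr with compounds (up to 57.5 uM final), then stimulated with LPS (250 ng/mL final) plus ATP (1.25 mM final); secreted IL-1B measured by AlphaLISA after 16 hr, decreased signal indicating inhibition.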
* hit, by the source's call; i = inactive; u = inconclusive; x = no result given; [ ] = remark or other dose. Unless noted, the call rests on the fitted dose curve; in most records, active means well fitted curve in the direction sought with a large enough effect; inconclusive means small, poorly fitted or top-dose-only effect, or another doubt; inactive means no such curve, though single readings can be large; an effect the other way counts as inactive or inconclusive. Unless noted, on the % scale 0 is the no-effect control and ±100 the full control effect.

SMILES | TDP1 cell CPT | 12-LOX inh | HT1080-NT tox | HT1080 IDH1KD tx | DT40 TDP1 no CPT | IL1B secr inh
NC(=O)C1(c2ccccc2)CCCC1 | x | -2% | x | x | x | x
Cc1ccc(NC(=O)Cc2nnc(SCC(=O)NC34CC5CC(CC(C5)C3)C4)n2C)cc1C | x | -5% | x | x | x | x
Cc1ccc(Cc2c(-c3cccc(Br)c3)nc3c(Cl)cc(C(F)(F)F)cn23)cc1 | 1% | -16% | 5% | -7% | 16µM* | 28
CC1Sc2ccc(S(=O)(=O)CCC(=O)NC3CCCC(C)C3C)cc2NC1=O (stereo not drawn) | 21µM* | -1% | -10% | -2% | 21µM* | 22
CCOc1ccc(NC(=O)CC2C(=O)N(c3ccccc3)C(=O)N2Cc2cccc(OC)c2)cc1 (stereo not drawn) | 10µM* | u | x | x | 21µM* | x
COc1nccnc1NS(=O)(=O)c1ccc(NCc2ccccc2O)cc1 | 1% | -7% | -7% | -16% | -8% | 18
Cc1ccc(OCC(O)CN2CCN(Cc3ccc4c(c3)OCO4)CC2)cc1C (stereo not drawn) | -10% | u | -5% | 0% | u | 14
O=C(Nc1ccn(CCCN2CCN(Cc3cccc4ccccc34)CC2)c(=O)n1)OCc1ccccc1 | 16µM* | u | u | -21% | 18µM* | u
O=C(c1cnc(N2CCN(c3ncccn3)CC2)c2ccccc12)N1CCN(c2ncccn2)CC1 | 15µM* | 9% | -17% | -28% | 15µM* | -54*
COc1ccc(/C=N/NC(=O)c2ccco2)cc1Cn1nc(C)c([N+](=O)[O-])c1C | u | -7% | -5% | -5% | 18µM* | 20
CS(=O)(=O)N1CCCCC1c1cc(C(=O)Nc2ccccc2)no1 (stereo not drawn) | -5% | 2% | -3% | -3% | 0% | -19
COc1cccc(/C=C/c2nc3ccccc3c(=O)n2-c2ccc(C)c(C)c2)c1OC | 10µM* | 6% | x | x | 8.2µM* | x
CN1CCCC(C)(C(=O)Nc2ccc3scnc3c2)C1 (stereo not drawn) | 1% | u | u | 7% | 1% | 47
CC(C)n1cc(/C=N/NC(=O)COc2cccc3cccnc23)c2ccccc21 | u | 2% | u | u | u | -78*
COc1cc2cnc(-c3ccccc3)c(-c3cc(OC)c(OC)c(OC)c3)c2cc1OC | u | 2% | -28% | u | 13µM* | -51*
O=C(COC(=O)c1ccc(O)cc1O)Nc1ccc2ccccc2c1 | 15µM* | -1% | -14% | -2% | 13µM* | 23
CC1(C(=O)Nc2cccc3ncccc23)CCN1C(=O)Cc1ccc(-c2ccccc2)cc1 (stereo not drawn) | 23µM* | u | u | u | 16µM* | -10
CCCC(=O)N1c2ccccc2C(=C2SC(C(=O)OC)=C(C(=O)OC)S2)C(=S)C1(C)C | 15µM* | 22µM* | 0% | 5% | 26µM* | 6
Cc1cc(NC(=O)c2cc(-c3cccnc3)nc3c(C)c(C)ccc23)no1 | u | 16% | -22% | u | 16µM* | -18
CN(C)C(=O)C1CC1c1cccc(Br)c1 (stereo not drawn) | x | 18% | x | x | x | x
O=C(Nc1ccc(F)cc1)c1cccc(N2C(=O)C3C4CCC(C4)C3C2=O)c1 (stereo not drawn) | u | -12% | 3% | -1% | 23µM* | 0
O=[N+]([O-])c1c(Nc2ccc(O)cc2)cc(Cl)c2nonc12 | 1.3µM* | u | 9.2µM* | 5.8µM* | 1.3µM* | -101*
O=C(Nc1ccc(Cl)cc1)N[C@H]1CC[C@H](CCn2cc(-c3ccccc3F)nn2)O[C@@H]1CO | 8.2µM* | u | -20% | -22% | 9.2µM* | -2
CCOC(=O)c1ccc(Nc2cc(C)nc(C)c2C(=O)OCC)cc1 | u | u | -4% | -10% | 18µM* | 25
CC1(C)CC2(CC(c3ccc(F)cc3)c3ccc(O)cc3O2)NC(=S)N1 (stereo not drawn) | u | u | -3% | -1% | u | -2
SMILES | TDP1 cell CPT | 12-LOX inh | HT1080-NT tox | HT1080 IDH1KD tx | DT40 TDP1 no CPT | IL1B secr inh
CCC1CN(CCNC(=O)c2cn3cc(C)ccc3n2)Cc2cc(OC)ccc2O1 (stereo not drawn) | 3%[9.04 µM] | 1% | x | x | u | x
O=C(C[C@@H]1CC[C@@H]2[C@H](COC[C@H](O)CN2C(=O)Nc2ccc(F)cc2)O1)NCCc1ccncc1 | -4% | -24% | -1% | -10% | -6% | 10
COc1ccc(C2C(=O)N(C3CCCCC3)CC(=O)N2Cc2ccco2)cc1 (stereo not drawn) | -25% | u | -3%[9.24 µM] | -22% | u | 0
CCOC(=O)c1c(N)sn(-c2ccccc2C)c1=S | 23µM* | u | -13% | -2% | 26µM* | -24
COC(=O)CC1(C(=O)OC)Oc2ccc(Br)cc2C(=O)N1c1ccc(Br)cc1Cl (stereo not drawn) | 5.8µM* | 10% | 15µM* | 15µM* | 4.1µM* | -28
CC(C)(C)C(c1nc2ccccc2[nH]1)n1c(-c2cc(Cl)cc(Cl)c2)nc2ccccc21 (stereo not drawn) | u | 0% | u | u | 16µM* | 0
O=C(CCNC(=O)c1ccccc1Cl)Nc1ccc(Cl)c(C(F)(F)F)c1 | u | -9% | -1% | -14% | 23µM* | -1
Cc1cc(C)c(NC(=O)c2nc3ccccc3nc2N2CCOCC2)c(C)c1 | x | -1% | x | x | x | x
CC(C)(C)C1=C(C#N)C(c2cccnc2)C(C#N)=C(N)O1 (stereo not drawn) | u | u | 8% | 4% | u | 0
Cc1cccc(C)c1NC(=O)c1n[nH]c(=O)c2ccccc12 | x | 22% | x | x | x | x
CC(=O)c1cc(-c2ccccc2)n(CCC(=O)NC2CCCCCCC2)c1C | u | -6% | u | -27% | 23µM* | -24
COC(=O)c1ccc2nc(CO[C@H]3CN(Cc4ccccc4)C[C@H]3F)[nH]c2c1 | x | 62%[176 µM] | x | x | x | x
COc1ccc(OC)c(CNCc2c(C(=O)O)c(C)n(Cc3ccc(F)cc3Cl)c2C)c1 | x | 1% | x | x | x | x
COc1ccc2[nH]c(=O)c(CN(Cc3ccc(C)cc3)Cc3nnnn3CC3CCCO3)cc2c1 (stereo not drawn) | u | u | -5% | -13% | u | -11
O=C(Nc1nccs1)c1ccc(N2CCOCC2)c([N+](=O)[O-])c1 | u | 0% | 16% | 13% | 21µM* | -27
CCOC(=O)c1ccc(NC(=O)c2c(Cl)cc(C)nc2C)cc1 | 3.3µM* | 0% | -7% | -9% | 5.2µM* | u
N#C/C(=C/c1ccc(SC(F)(F)F)cc1)c1ccccn1 | x | -20% | x | x | x | x
O=C(CCS(=O)(=O)c1ccc(Br)s1)Nc1cc(C(F)(F)F)cc(C(F)(F)F)c1 | 15µM* | u | x | x | 21µM* | x
